Data from PubChem BioAssay.
Results filed as inconclusive are left out. Calls of active or inactive are those of the source.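 Rule for the calls, unless noted: active = viability at or below 27.92% in each of two runs, the all-compound median minus 4 SD; inconclusive = no clear call, values can overlap the other calls; inactive = the rest.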

assay: viability of HCT116 without oncogenic beta-catenin – human colon tumor cells, pilot screen (AID 823;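 active = cell viability at or below a set limit in both duplicate runs, the limit being the all-compound median minus 4 SD, cut at about 23% in these data, passing the limit was not always enough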;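 note: 0% = wells killed by 20 µM Hyamine and 100% = untreated DMSO cell wells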); details: HCT116 beta-catenin knockout viability, CellTiter-Glo, 60 h; at 10 µM; stronger effect = lower value

Compound | viability
CC1Cn2c(nnc2-c2ccc(F)cc2)S1 (stereo not given) | 112% (inactive)
COc1ccc(NC(=O)CN(c2ccc(C(C)C)cc2)S(=O)(=O)c2c(C)noc2C)cc1OC | 94.5% (inactive)
Cc1cc(C)c(C(=O)Nc2ccc(S(=O)(=O)Nc3onc(C)c3C)cc2)c(C)c1 | 93.3% (inactive)
COc1ccc(C2CC(c3ccco3)n3ncnc3N2)cc1 (stereo not given) | 97.7% (inactive)
CCCCn1c(CN2CCN(c3ccccc3)CC2)nc2c1c(=O)n(C)c(=O)n2C | 36.1% (inactive)
Cc1ccccc1NC(=O)C1CCCN(S(=O)(=O)c2cnc[nH]2)C1 (stereo not given) | 102% (inactive)
CCOC(=O)C1CCCN(C(=O)c2cn(C)c(=O)c3cc(OC)c(OC)cc23)C1 (stereo not given) | 97% (inactive)
O=C(C1CCN(S(=O)(=O)c2cccc3cccnc23)CC1)N1CCN(C2CCCCC2)CC1 | 97.8% (inactive)
Cc1nnc2n(-c3ccc(Cl)cc3)c(=O)c3c4c(sc3n12)CN(C)CC4 | 112% (inactive)
COc1ccc(OC)c(NC(=O)c2nnn(Cc3ccc(Br)cc3F)c2N)c1 | 69.5% (inactive)
CCCOc1ccc2ccccc2c1/C=N/n1cnnc1 | 92.4% (inactive)
CCOC(=O)C(C)(C)Sc1nc2c(cnn2-c2ccc(Cl)cc2)c(=O)[nH]1 | 91.9% (inactive)
Cc1cccc(N2C(=O)CC(N3CCN(c4cccc(C(F)(F)F)c4)CC3)C2=O)c1 (stereo not given) | 97.3% (inactive)
CC(=O)N1c2c(cc(Br)cc2S(=O)(=O)N2CCN(c3ccccn3)CC2)CC1C (stereo not given) | 99.1% (inactive)
O=C(O)c1ccc2c(c1)C(=O)N(c1ccc(Cl)cn1)C2=O | 102% (inactive)
CC(=O)c1sc(NC(=O)C2COc3ccccc3O2)nc1C (stereo not given) | 99.4% (inactive)
COc1ccc(OC)c2[nH]c(=O)c(CCNC(=O)C(C)C)cc12 | 108% (inactive)
COc1ccc(NC(=O)c2cc(C3CC3)on2)c(OC)c1 | 101% (inactive)
Cc1noc(C(=O)Nc2ccc3c(c2)OCO3)c1Cl | 95.9% (inactive)
CCC(CC)C(=O)NCCc1cc2ccc(C)cc2[nH]c1=O | 102% (inactive)
CCCS(=O)(=O)N1CCN(C(=O)c2cccnc2)CC1 | 101% (inactive)
CCCCn1c2c(c3ccccc31)CCc1nonc1-2 | 80.4% (inactive)
COc1ccc(-c2[nH]c(-c3cccc(OC)c3)nc2SCC(=O)NCc2ccco2)cc1 | 93.3% (inactive)
CC1=C(C(=O)OCc2ccccc2)C(c2ccco2)n2ncnc2N1 (stereo not given) | 92.8% (inactive)
Cc1c(C)n(C)c2ccc(C(=O)NCc3cccs3)cc12 | 97.5% (inactive)

assay: viability of PTEN-null HCT116 cells – cell-based, HCT116 clonal line, CellTiter-Glo, pilot screen (AID 824); details: HCT116 PTEN-deleted viability, 60 h, at 10 µM, stronger effect = lower value;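 note: 0% = 20 µM Hyamine control and 100% = vehicle cell control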

Compound | viability
CCCc1cc(C(=O)Nc2ccccc2SC)no1 | 93.4% (inactive)
Cc1ccc(C(=O)OCC(=O)Nc2ccc3c(c2)OCO3)o1 | 99.3% (inactive)
COC(=O)C(C#N)C(=C1C(=O)CC(C)(C)CC1=O)c1ccc(O)cc1 (stereo not given) | 101% (inactive)
COC(=O)c1cc(OC)c(OC)cc1NC(=O)c1ccc(Br)o1 | 86.1% (inactive)
COc1cccc(NC(=O)CSc2nnc(Cc3cccn3C)n2-c2ccc(F)cc2)c1 | 90.1% (inactive)
CCOc1ccc(N(CC(=O)OC)S(=O)(=O)c2ccc(OC)c(OC)c2)cc1 | 106% (inactive)
COC(=O)C1=C(C)NC(C)=C(C(=O)OC)C1C1CC=CCC1 (stereo not given) | 87.1% (inactive)
CCCCCn1c(=O)[nH]c2cc(C(=O)NCCN3CCOCC3)ccc2c1=O | 87.9% (inactive)
COc1ccccc1OCC(=O)N1CCN(c2ccccc2OC)CC1 | 95% (inactive)
COc1cccc(-c2nc(CS(=O)(=O)CC(=O)N3CCN(c4ccccn4)CC3)c(C)o2)c1 | 71.6% (inactive)
CC1C(=O)C(C)C(c2cccs2)NC1c1cccs1 (stereo not given) | 91% (inactive)
COc1ccc(N2C(=O)CCC(C(=O)N3CCCCC3)C2c2ccc(OC)c(OC)c2)cc1 (stereo not given) | 98.2% (inactive)
COc1cccc(NC(=O)c2nc3nc(C)cc(C(F)F)n3n2)c1 | 101% (inactive)
O=C(NCCN1CCOCC1)c1ccc2c(c1)N(Cc1ccccc1F)C(=O)CS2 | 102% (inactive)
CCn1cc(C(=O)NCc2ccccc2OC)c(=O)c2cc(S(=O)(=O)N(C)C)ccc21 | 85.5% (inactive)
CC1Cn2c(nnc2-c2ccc(F)cc2)S1 (stereo not given) | 101% (inactive)
COc1ccc(NC(=O)CN(c2ccc(C(C)C)cc2)S(=O)(=O)c2c(C)noc2C)cc1OC | 90.8% (inactive)
Cc1cc(C)c(C(=O)Nc2ccc(S(=O)(=O)Nc3onc(C)c3C)cc2)c(C)c1 | 95.3% (inactive)
COc1ccc(C2CC(c3ccco3)n3ncnc3N2)cc1 (stereo not given) | 94.6% (inactive)
CCCCn1c(CN2CCN(c3ccccc3)CC2)nc2c1c(=O)n(C)c(=O)n2C | 65.2% (inactive)

Compound | viability
Cc1ccccc1NC(=O)C1CCCN(S(=O)(=O)c2cnc[nH]2)C1 (stereo not given) | 101% (inactive)
CCOC(=O)C1CCCN(C(=O)c2cn(C)c(=O)c3cc(OC)c(OC)cc23)C1 (stereo not given) | 90.7% (inactive)
O=C(C1CCN(S(=O)(=O)c2cccc3cccnc23)CC1)N1CCN(C2CCCCC2)CC1 | 98.7% (inactive)
Cc1nnc2n(-c3ccc(Cl)cc3)c(=O)c3c4c(sc3n12)CN(C)CC4 | 93.1% (inactive)
COc1ccc(OC)c(NC(=O)c2nnn(Cc3ccc(Br)cc3F)c2N)c1 | 66.1% (inactive)
CCCOc1ccc2ccccc2c1/C=N/n1cnnc1 | 80.9% (inactive)
CCOC(=O)C(C)(C)Sc1nc2c(cnn2-c2ccc(Cl)cc2)c(=O)[nH]1 | 78.2% (inactive)
Cc1cccc(N2C(=O)CC(N3CCN(c4cccc(C(F)(F)F)c4)CC3)C2=O)c1 (stereo not given) | 97.8% (inactive)
CC(=O)N1c2c(cc(Br)cc2S(=O)(=O)N2CCN(c3ccccn3)CC2)CC1C (stereo not given) | 95.6% (inactive)
O=C(O)c1ccc2c(c1)C(=O)N(c1ccc(Cl)cn1)C2=O | 96.2% (inactive)
CC(=O)c1sc(NC(=O)C2COc3ccccc3O2)nc1C (stereo not given) | 99% (inactive)
COc1ccc(OC)c2[nH]c(=O)c(CCNC(=O)C(C)C)cc12 | 103% (inactive)
COc1ccc(NC(=O)c2cc(C3CC3)on2)c(OC)c1 | 92.2% (inactive)
Cc1noc(C(=O)Nc2ccc3c(c2)OCO3)c1Cl | 89.7% (inactive)
CCC(CC)C(=O)NCCc1cc2ccc(C)cc2[nH]c1=O | 97.4% (inactive)
CCCS(=O)(=O)N1CCN(C(=O)c2cccnc2)CC1 | 95.2% (inactive)
CCCCn1c2c(c3ccccc31)CCc1nonc1-2 | 78.4% (inactive)
COc1ccc(-c2[nH]c(-c3cccc(OC)c3)nc2SCC(=O)NCc2ccco2)cc1 | 90.3% (inactive)
CC1=C(C(=O)OCc2ccccc2)C(c2ccco2)n2ncnc2N1 (stereo not given) | 89% (inactive)
Cc1c(C)n(C)c2ccc(C(=O)NCc3cccs3)cc12 | 96.8% (inactive)
